Assay outcomes deposited in PubChem by several laboratories.
Rows were chosen to be rich in hits. Some 3% of all compounds tested hit in one or more screens of this group.
TRPM1 prom inh – inhibitors of MITF-driven TRPM1 promoter in melanoma cells; SK-MEL-5 TRPM1 promoter luciferase, 24 h; 330,000 compounds, 0.83% hits; inhibition, % at 12.5 µM; AID 488899;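 active means mean inhibition across replicates of 60% or more, whatever share of single replicates reaches that level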
Peg3 promoter – inhibitors of Peg3 promoter; HeLa PEG-Prom luciferase reporter, luminescence, overnight; inhibition, % at 20 µM; 360,000 compounds, 1.7% hits;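 active means inhibition of at least 50% at 20 µM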
PAX8 inh HTS – inhibitors of PAX8 transcriptional activity in RMG-I cells; inhibition, % at 12.6 µM; AID 652154; 360,000 compounds, 1.2% hits; RMG-I TPO-luciferase reporter, SteadyGlo, 24 h;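 active means mean replicate inhibition at least 60% with every replicate also reaching 60%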;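 further: luciferase light reporting Pax8 driven TPO promoter activity; plate controls were median of neutral control wells for no effect and mitoxantrone controls for full effect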
EWS-Fli block – blocks EWS/Fli oncoprotein-driven transcription; inhibition, % at 12.6 µM; A673 NR0B1-luciferase reporter, viability-normalised; 350,000 compounds, 0.67% hits;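 active means mean inhibition of at least 50% after viability correction, with every replicate also passing that limit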;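 further: firefly luciferase signal divided by Alamar Blue viability fluorescence both relative to DMSO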
Shn3 3UTR inh – reduces Shn3 3'UTR luciferase signal in osteoblasts | 360,000 compounds, 0.52% hits | inhibition, % at 12.5 µM | Clone20 osteoblast Shn3 3'UTR firefly luciferase, 24 h;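 active means mean inhibition of at least 75% with every replicate also reaching 75%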;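 further: 0% = median of neutral control wells and 100% = pilot-screen positive control compound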
ABHD5 PLIN5 PPI – ABHD5-PLIN5 protein interaction inhibition; Q00G26+Q8WTS1; Split G. princeps luciferase complementation, luminescence, 4 h; inhibition, % at 4 µM; 360,000 compounds, 0.78% hits;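 active means inhibition above the mean inhibition across every tested compound plus 3 SD, cut at about 22% in these data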;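 further: 0% = DMSO only wells and the 100% control is not disclosed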
Target sequence (Q00G26 whole entry, looked up): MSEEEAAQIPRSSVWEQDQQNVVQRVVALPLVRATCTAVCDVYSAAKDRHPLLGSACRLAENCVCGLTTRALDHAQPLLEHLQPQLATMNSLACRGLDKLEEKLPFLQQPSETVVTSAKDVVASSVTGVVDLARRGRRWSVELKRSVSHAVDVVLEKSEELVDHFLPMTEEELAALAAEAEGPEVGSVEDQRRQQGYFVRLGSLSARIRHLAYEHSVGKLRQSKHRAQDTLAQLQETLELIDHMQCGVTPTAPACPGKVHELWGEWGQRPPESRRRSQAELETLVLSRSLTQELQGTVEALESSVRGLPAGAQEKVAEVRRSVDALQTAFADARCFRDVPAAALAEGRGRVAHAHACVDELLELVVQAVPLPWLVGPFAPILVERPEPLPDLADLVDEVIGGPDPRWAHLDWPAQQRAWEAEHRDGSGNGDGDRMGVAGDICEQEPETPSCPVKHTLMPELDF
Target sequence (Q8WTS1 whole entry, looked up): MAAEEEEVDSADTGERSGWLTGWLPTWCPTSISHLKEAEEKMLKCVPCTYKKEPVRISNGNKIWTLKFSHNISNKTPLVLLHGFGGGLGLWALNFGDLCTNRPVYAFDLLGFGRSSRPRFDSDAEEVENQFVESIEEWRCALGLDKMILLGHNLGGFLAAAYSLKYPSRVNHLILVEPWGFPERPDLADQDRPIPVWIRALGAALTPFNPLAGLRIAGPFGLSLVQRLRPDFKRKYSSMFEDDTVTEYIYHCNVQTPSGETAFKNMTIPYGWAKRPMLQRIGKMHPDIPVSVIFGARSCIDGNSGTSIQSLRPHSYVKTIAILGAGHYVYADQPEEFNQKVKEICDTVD
The depositor's hits bear a star; x = no result shown.

SMILES	TRPM1 prom inh	Peg3 promoter	PAX8 inh HTS	EWS-Fli block	Shn3 3UTR inh	ABHD5 PLIN5 PPI
COCCN(Cc1ccccc1)C(=O)c1cc(-c2ccc(OC)c(OC)c2)nc2ccccc12	-1	52*	16	10	19	11
CC(C)(C)n1ncc2c(=O)n(Cc3cccc(Cn4cnc5c(cnn5C(C)(C)C)c4=O)c3F)cnc21	8	15	79*	35	89*	-11
O=c1[nH]c(CSc2nc3ccccc3o2)nc2c1cnn2-c1ccccc1	1	53*	x	x	2	-7
COc1ccc(OC)c2c1C(=O)c1ccccc1C2=O	x	x	-14	x	x	x
Cc1noc(C)c1S(=O)(=O)Nc1ccc2c(c1)C(=O)N([C@H](C)CO)C[C@H](C)[C@H](CN(C)S(=O)(=O)c1ccc(Cl)cc1)O2	x	x	x	-1	x	x
COc1cccc(/C=N/NC(=O)CN2CC(c3ccccc3)CC2=O)c1OC (stereo not given)	94*	0	-2	4	13	4
Cc1cccc(CSC(=N)N)c1	1	17	-11	-6	4	4
COC(=O)C1=C(C)N(Cc2ccc(C(F)(F)F)cc2)C(=NCc2ccccc2)NC1c1ccc(C(F)(F)F)cc1 (stereo not given)	x	x	84*	43	x	x
C[C@@H]1CN([C@@H](C)CO)C(=O)c2cc(NC(=O)Nc3ccccc3)ccc2O[C@H]1CN(C)Cc1ccncc1	x	x	6	-3	x	x
COc1ccc(CN(C)C[C@H]2OCCCC[C@@H](C)Oc3ccc(NC(=O)Nc4ccc(F)cc4)cc3C(=O)N([C@@H](C)CO)C[C@@H]2C)cc1	x	x	85*	-12	x	x
CC(OC(=O)c1ccc(S(C)(=O)=O)c([N+](=O)[O-])c1)C(=O)NC1C2CC3CC(C2)CC1C3 (stereo not given)	x	95*	106*	50	98*	23*
CCOc1ccc(OCC(=O)Nc2cccc(S(=O)(=O)NC3=NCCC3)c2)cc1	-25	-91	5	-7	-24	0
C[C@@H]1CCCCO[C@@H](CN(C)S(=O)(=O)c2ccccc2)[C@H](C)CN([C@@H](C)CO)C(=O)c2cc(NC(=O)Nc3ccc(C(F)(F)F)cc3)ccc2O1	x	x	75*	1	x	x
C[C@@H]1CN([C@@H](C)CO)C(=O)c2cc(NC(=O)Nc3ccccc3)ccc2O[C@@H]1CN(C)S(=O)(=O)c1ccc(F)cc1	x	x	x	-16	x	x
O=C(Nc1nc(-c2ccccc2)cs1)c1ccccc1NS(=O)(=O)c1ccc(F)cc1	69*	40	86*	x	49	-3
Cc1ccc(S(=O)(=O)Cc2cc(F)c([N+](=O)[O-])cc2[N+](=O)[O-])cc1	52	117*	x	x	-3	12
CC(C)N1CCc2c(sc(NC(=O)c3ccc(S(=O)(=O)N4CCCCC4C)cc3)c2C(N)=O)C1 (stereo not given)	36	68*	-11	7	13	3
CC(C)C[C@H](N)c1nnc(SCC(=O)Nc2ccc(Br)cc2)o1	2	16	-8	x	-15	2
COc1ccc(OC)c(NC(=O)Cc2csc(NC(=O)Nc3ccccc3OC)n2)c1	-9	54*	9	-2	3	0
CC(C)Oc1ccccc1NC(=O)CSc1nc2ccccc2c(=O)n1C	7	25	11	9	67	13
CCOc1cc(N2CCOCC2)c(OCC)cc1NC(=O)c1nn(CC)c(=O)c2ccccc12	15	60*	23	6	13	-3
O=[N+]([O-])c1ccc(-c2cnc(SC(c3ccccc3)c3ccccc3)[nH]2)cc1	0	53*	24	7	47	-17
Cc1ccc(CCNC(=O)C2CC(c3cc(C(F)(F)F)cc(C(F)(F)F)c3)=NO2)cc1 (stereo not given)	18	1	-17	-2	-1	4
O=C(N[C@H]1CC[C@@H](CCNS(=O)(=O)c2ccc(F)cc2)O[C@@H]1CO)c1cccnc1	x	x	0	-5	x	x
COC(=O)C[C@@H]1C[C@@H]2c3cc(NC(=O)Nc4ccccc4)ccc3O[C@@H]2[C@H](CO)O1	x	x	-8	-3	x	x
SMILES	TRPM1 prom inh	Peg3 promoter	PAX8 inh HTS	EWS-Fli block	Shn3 3UTR inh	ABHD5 PLIN5 PPI
Nc1nc(CCl)nc(Nc2ccc3ccccc3c2)n1	15	-32	98*	53*	-72	11
C[C@@H]1CN([C@@H](C)CO)C(=O)c2cc(C3=CCCC3)cnc2O[C@@H]1CN(C)C(=O)CN1CCOCC1	x	x	-3	-23	x	x
CCC(=O)N(C)C[C@@H]1Oc2cc(C#Cc3ccncc3)ccc2S(=O)(=O)N([C@H](C)CO)C[C@H]1C	x	x	x	0	x	x
Cc1cc(N/N=C/c2ccccc2O)c2ccccc2n1	8	11	5	3	-24	1
CCCC(=O)N1C[C@H]2[C@@H](c3ccccc31)[C@H](CO)N2C(=O)Nc1ccccc1	x	x	15	1	x	x
CC(C)(C)S(=O)N1Cc2cc(C(=O)NCCCN3CCOCC3)nc(-c3cccc(C#CCC4CCCC4)c3)c2[C@@H]1CCO (stereo not given in full)	x	x	82*	21	x	x
COc1ccccc1C(=O)Nc1nc(-c2ccc(S(=O)(=O)N3CCOCC3)cc2)cs1	81*	95*	x	x	89*	5
Cc1ccc(S(=O)(=O)N(C)C[C@@H]2Oc3ccc(NC(=O)Nc4ccc5c(c4)OCO5)cc3CC(=O)N([C@H](C)CO)C[C@@H]2C)cc1	x	x	42	56*	x	x
Cc1ccc(S(=O)(=O)N[C@H]2CC[C@@H](CC(=O)NCc3ccccc3F)O[C@@H]2CO)cc1	x	x	0	-3	x	x
O=C1C(N2CCOCC2)=C(n2nnc3ccccc32)C(=O)c2ccccc21	98*	98*	83*	x	24	-16
C=CCOc1ccccc1CN(C(=O)CCl)c1ccc2c(c1)OCO2	49	-18	121*	59*	44	-8
CCN1/C(=C/c2ccc3cc(C)ccc3[n+]2CC)Sc2cc(C)c(C)cc21	69*	52*	88*	73*	35	12
COc1cccc(NC(=O)N(C)C[C@H]2Oc3cc(C#Cc4ccncc4)ccc3S(=O)(=O)N([C@H](C)CO)C[C@@H]2C)c1	x	x	x	19	x	x
C[C@H]1CN([C@@H](C)CO)S(=O)(=O)c2ccc(-c3ccc(C#N)cc3)cc2O[C@@H]1CN(C)Cc1cccc(F)c1	x	x	76*	18	x	x
